Source: PubChem BioAssay (several laboratories)
In the library only some 3.2% were active in any assay of this set; here they are far more common.
TROY NFkB inh – inhibitors of TROY-driven NF-kB signaling, primary screen, Q293 LMP1-TROYcd cells, NF-kB luciferase, uHTS; Q293 LMP1-TROYcd NF-kB luciferase reporter, 4 h; 360,000 compounds, 0.98% hits; inhibition, % at 10 µM;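 active = compounds whose plate-normalised and pattern-corrected inhibition of the luciferase reporter signal at the single screening dose is 50% or more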
TWEAK-Fn14 inh – inhibitors of TWEAK-Fn14 signaling, primary screen, luciferase reporter cells, uHTS. TWEAK-stimulated Fn14 reporter cells, luciferase luminescence, 8 h. inhibition, % at 10 µM. 360,000 compounds, 2% hits; in the data active = inhibition above about 50%
PAX8 reporter – inhibitors of PAX8-driven TPO luciferase reporter, primary screen, RMG-I cells, single concentration; SteadyGlo, 24 h; inhibition, % at 12.6 µM; 360,000 compounds, 1.2% hits; AID 652154, 2013;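 active = mean replicate inhibition at least 60% with every replicate also reaching 60%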;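 note: luciferase light reporting Pax8 driven TPO promoter activity; plate controls were median of neutral control wells for no effect and mitoxantrone controls for full effect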
LMP1 NFkB inh – EBV LMP1-driven NF-kappaB luciferase reporter inhibitors, primary screen, cell-based, luminescence, single point | LMP1-induced NF-kappaB luciferase reporter cells | inhibition, % at 12.5 µM | 350,000 compounds, 0.69% hits | AID 504558, 2011; in the data active = inhibition above about 41%;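 note: 0% = neutral control wells and 100% = reference inhibitor control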
EWS-Fli inh – EWS/Fli-driven NR0B1 reporter inhibitors, primary screen, A673 cells, NR0B1 luciferase, luminescence, MLPCN library. 350,000 compounds, 0.67% hits. viability-normalised. inhibition, % at 12.6 µM. AID 651661, 2012;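 active = mean inhibition of at least 50% after viability correction, with every replicate also passing that limit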;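 note: firefly luciferase signal divided by Alamar Blue viability fluorescence both relative to DMSO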
LGR2 inh – inhibitors of bursicon-induced LGR2 CRE-luciferase signal, primary screen, cell-based, HEK293, CRE-luciferase reporter, bursicon stimulation | bursicon-stimulated, 4 h | inhibition, % at 9.99 µM | 380,000 compounds, 0.35% hits | AID 720647, 2013;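 active = drop in luminescence signal, shown as inhibition above about 50% in the replicate tests, limit read from the data, passing the limit was not always enough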;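 note: agonist challenge used bursicon conditioned medium at about half maximal strength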
* = called active by the depositor; ? = inconclusive; . = not tested or not shown.

SMILES	TROY NFkB inh	TWEAK-Fn14 inh	PAX8 reporter	LMP1 NFkB inh	EWS-Fli inh	LGR2 inh
CCCNC(=O)C[C@@H]1CC[C@H]2[C@@H](COc3ccc(NC(=O)c4ccccc4)cc3C(=O)N2C)O1	.	.	1	.	3	-3
COc1cc(-c2ccc3oc(-c4ccsc4)cc(=O)c3c2)cc(OC)c1OC	20	25	5	23	-7	64*
C[C@@H]1CN([C@@H](C)CO)C(=O)c2cc(C3=CCCC3)cnc2O[C@H]1CN(C)C(=O)c1ccc(F)cc1	.	.	15	.	-1	9
O=C(c1ccc(F)cc1)N1CCC(C(=O)N2CCN(c3ncccn3)CC2)CC1	8	-1	-5	4	1	8
Cc1ccccc1-c1nc(-c2cccnc2)no1	-38	-5	-93	-47	.	.
c1ccc(COc2ccc(CN3CCN(c4ccccn4)CC3)cc2)cc1	57*	15	.	-23	.	.
CCOC(=O)C1=NNC(C(=O)c2ccc(Cl)cc2)C1c1ccc(OC)cc1 (stereo not drawn)	-8	-13	3	4	1	3
COc1cccc(Cn2c(N)c(C#N)c3nc4ccccc4nc32)c1OC	65*	18	8	7	.	.
CCOc1ccc(/C=C/C(=O)c2ccccc2)cc1OC	-57	15	-173	-6	.	-72
Oc1ccc(C[C@H]2CNC(=S)N2CC2CCCN2C[C@H](Cc2ccc(O)cc2)N2C[C@H](Cc3ccccc3)N(CC3CCCCC3)C2=S)cc1 (stereo partly drawn)	0	62*	87*	11	11	15
CC1CCc2nc(N)c(C#N)c(-c3ccncc3)c2C1 (stereo not drawn)	-12	3	.	6	.	.
CN(C)/C=N/C(=S)Nc1ccc(Cl)c(Cl)c1	-23	-3	-112	-22	-66	-40
CCN1[C@@H]2Cn3c(ccc(-c4cccc(F)c4)c3=O)[C@H]1[C@@H](C(=O)NCC1CC1)[C@@H]2CO	.	.	.	.	-9	-6
CCc1cccc(OCCCN2C(=O)NC(C)(C)C2=O)c1	-5	6	.	-8	.	.
COc1ccc(C(=O)O/N=C(\N)c2ccccc2)c(OC)c1	77*	86*	35	34	71*	82*
CC(=O)/C(N=Nc1cc2c(cc1[N+](=O)[O-])OCCO2)=C(\C)O	-4	-36	-3	0	3	-20
Oc1c(I)cc(I)c2cccnc12	-13	-1	100*	-3	52*	.
O=[N+]([O-])c1ccc(-c2nc(-c3cccs3)c(-c3cccs3)[nH]2)cc1	66*	79*	.	-6	.	16
Nc1ccc(C(=O)N/N=C\c2ccc(OC(=O)c3ccccc3Cl)cc2)cc1	12	-10	6	-12	-18	5
COc1ccc(-c2nnc3ccc(SCC(=O)Nc4nc5ccc(C)cc5s4)nn23)cc1OC	87*	98*	16	-16	.	-9
C/C(=N/OC(=O)c1ccc(C)cc1)c1cccs1	62*	29	.	2	.	.
O=[N+]([O-])c1cc(-c2nnc(-c3ccccc3)o2)ccc1Oc1ccc(Cl)cc1	-64	-88	98*	-11	-51	-53
CN(C)CC(=O)Nc1ccc2c(c1)[C@H]1C[C@H](CC(=O)NC3CCCC3)O[C@H](CO)[C@H]1O2	.	.	7	.	4	1
Oc1c(C(Nc2nc3ccccc3s2)c2ccco2)ccc2cccnc12 (stereo not drawn)	14	57*	.	61*	.	.
O=C(Cn1ncc(Cl)c(Cl)c1=O)c1ccc2c(c1)OCCO2	23	101*	-26	4	7	?
Cc1cc(Sc2ncnc(N)c2[N+](=O)[O-])ncn1	13	51*	.	-10	.	.
Cc1ccc([N+](=O)[O-])cc1NC(=O)c1ccc2c(c1)OCO2	-2	-7	19	3	-12	-10
FC(F)(F)c1nc(-c2ccncc2)ncc1-c1nnnn1-c1ccccc1	-7	5	.	-3	.	.
